Hits are enriched below; roughly 2% of the tested compounds scored in any of these assays.
FUS suppressor: FUS proteinopathy suppression in yeast; hit rate 0.24% among 390,000; AID 1347120; Potency, µM (highest dose often 76.6 µM), hits mostly activators; S. cerevisiae FUS-expressing, growth rescue, OD600, 24 h; further: nearly all actives have a fitted effect of over 55% in size
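Read-out: OD at 600 nm after 24hr at 30C, reporting rescue of FUS-induced yeast toxicity. Cells at OD 0.005 in galactose (2%) minimal medium; compounds tested in a dilution series; CP55940 titration from 92uM final as control.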
mIDH1 inhibitor: inhibitors of human mutant IDH1 R132H | hit rate 0.093% among 390,000 | O75874 | Potency, µM (top dose mostly 76.6 µM), hits mostly inhibitors | IDH1-R132H enzyme, NADPH consumption, diaphorase/resazurin fluorescence | AID 602179; further: nearly all actives have a fitted effect of over 65% in size
Target sequence (O75874 whole entry R132H, stated change not applied): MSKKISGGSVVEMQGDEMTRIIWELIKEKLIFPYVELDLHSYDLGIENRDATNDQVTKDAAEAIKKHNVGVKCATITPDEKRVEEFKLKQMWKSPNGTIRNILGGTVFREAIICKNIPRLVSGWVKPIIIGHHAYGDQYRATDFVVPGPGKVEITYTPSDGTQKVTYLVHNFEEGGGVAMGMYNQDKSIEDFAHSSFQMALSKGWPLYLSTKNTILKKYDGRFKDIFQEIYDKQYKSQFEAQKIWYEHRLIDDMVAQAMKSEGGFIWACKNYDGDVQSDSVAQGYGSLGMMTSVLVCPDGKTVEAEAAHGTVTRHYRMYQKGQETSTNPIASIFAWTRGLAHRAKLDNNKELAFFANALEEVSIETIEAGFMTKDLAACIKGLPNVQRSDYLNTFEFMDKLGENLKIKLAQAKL
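IDH1-R132H (0.5 ug/mL) preincubated 30 min with compound, then NADPH (0.016 mM) and alpha-KG (2 mM) added; 80 min at RT, pH 7.5. Remaining NADPH coupled via diaphorase/resazurin to fluorescence (540/590 nm); concentration-response curves normalized to no-enzyme control.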
aSyn yeast inh: rescues yeast growth from alpha-synuclein toxicity; Yeast expressing alpha-synuclein, growth rescue, BacTiter-Glo, 24 h; Potency, µM (top dose mostly 46.1 µM), usual class: activators; hit rate 0.14% among 370,000; further: nearly all actives have a fitted effect of over 65% in size
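Galactose-induced alpha-syn yeast (OD600=0.02, raffinose-pregrown) + pinned cpd, 24 hr, 30 deg C; growth by BacTiter-Glo luminescence. Growth restoration scores as activation.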
Abeta rescue: compounds reversing amyloid beta toxicity in yeast. AID 1347071. yeast expressing A-beta42, growth rescue, OD600, 48 h; response scale: 0% DMSO, 100% iron-clioquinol control. Potency, µM (series often up to 46.1 µM), actives largely listed as activators. hit rate 0.063% among 410,000; further: nearly all actives have a fitted effect of over 55% in size
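Yeast A-beta toxicity model in growth medium with pinned compounds, 48 h at 30 C; growth read as absorbance at 600 nm. Normalized to FeCl3/clioquinol equimolar mix (positive) and DMSO (negative).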
TDP43 rescue: inhibitors of TDP-43 toxicity in yeast; hit rate 1.8% among 410,000; TDP-43 expressing yeast growth rescue, BacTiter-Glo, 24 h; AID 652104; Potency, µM (top dose mostly 46.1 µM), hits mostly activators; further: nearly all actives have a fitted effect of over 50% in size
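Growth rescue of TDP-43-toxic yeast measured as ATP luminescence (BacTiter-Glo). Cells grown to mid-log in raffinose, induced in galactose at OD600=0.02, exposed to compound 24 hr at 30 deg C.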
LDHA block: inhibitors of human lactate dehydrogenase A. P00338. purified LDHA, NADH/diaphorase-resazurin fluorescence; stronger effect = lower value. activity change, % (values are at about 110 or 230 µM). hit rate 0.15% among 480,000; in the data active means activity change below about -30%; inconclusive means mostly about -25% to -30%
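Enzyme activity of human lactate dehydrogenase 5 (2 nM; 0.06 mM NADH, 0.2 mM pyruvate, 5 min, RT) is measured via a resazurin/diaphorase fluorescence readout of residual NADH.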
A number is an active result. Unless noted, the call rests on the fitted dose curve; in most records, active means well fitted curve in the direction sought with a large enough effect; inconclusive means small, poorly fitted or top-dose-only effect, or another doubt; inactive means no such curve, though single readings can be large; an effect the other way counts as inactive or inconclusive.

`CCn1c(/C=C2\C(=O)N(C)c3ccccc32)nc2ccccc2c1=O` gave FUS suppressor inactive, mIDH1 inhibitor inactive, aSyn yeast inh inactive, Abeta rescue inactive, TDP43 rescue inconclusive and LDHA block inactive.
`COC1=CC(=O)c2c(ccc3ncnc(N)c23)C1=O` gave mIDH1 inhibitor inactive, aSyn yeast inh inactive, Abeta rescue inactive, TDP43 rescue inactive and LDHA block inactive.
For CCOc1ccc(C2C=C(c3ccc(OC)cc3)Nc3ncnn32)cc1 (stereo not given) the results were LDHA block inactive.
Cc1csc(NC(=O)c2cc(-c3ccccc3)nc3ccccc23)n1 was read as mIDH1 inhibitor inactive, aSyn yeast inh inactive, Abeta rescue inactive, TDP43 rescue 18µM and LDHA block inactive.
For O=C1NC[C@H](CC2CCCCC2)N(CCc2cccc3ccccc23)C1=O the results were FUS suppressor inactive, aSyn yeast inh inactive, Abeta rescue inactive, TDP43 rescue inactive and LDHA block inactive.
Screening Cc1ccc(NC(=O)c2cc(S(=O)(=O)NCCC3=CCCCC3)ccc2F)cc1 returned mIDH1 inhibitor inactive, aSyn yeast inh inactive, Abeta rescue inactive, TDP43 rescue 22µM and LDHA block inactive.
Screening CCOC(=O)c1cnc2ccc(OCC)cc2c1N1CCN(C)CC1 returned FUS suppressor inactive, mIDH1 inhibitor inactive, aSyn yeast inh inactive, Abeta rescue inactive, TDP43 rescue inactive and LDHA block inactive.
`COc1cc(-c2nc3cc(NC(=O)c4ccc(Cl)cc4)ccc3o2)cc(OC)c1OC` gave LDHA block inactive.
Screening O=C(Cc1ccc2ccccc2c1)Nc1cnc2ccccc2c1 returned LDHA block inactive.
O=C(NCc1ccccc1)c1ccc(-c2ccc(F)c(F)c2)c2ccoc12 was read as FUS suppressor inactive, aSyn yeast inh inactive, Abeta rescue inactive, TDP43 rescue inactive and LDHA block inactive.
`COc1ccc(OC(C)C(=O)N(C)Cc2nc(-c3ccccc3)no2)cc1` (stereo not given) gave FUS suppressor inactive, mIDH1 inhibitor inactive, aSyn yeast inh inactive, Abeta rescue inactive, TDP43 rescue inconclusive and LDHA block inactive.
For Cc1cc(C)n(Cc2ccc(C(=O)N/N=C/c3ccc(-c4ccc([N+](=O)[O-])cc4)o3)o2)n1 the results were FUS suppressor inactive, mIDH1 inhibitor inactive, aSyn yeast inh inactive, Abeta rescue inactive, TDP43 rescue inactive and LDHA block -65.
Clc1ccc(-n2ncc3c(NCC4CCCO4)ncnc32)cc1 (stereo not given) was read as FUS suppressor inactive, mIDH1 inhibitor inactive, aSyn yeast inh inactive, Abeta rescue inactive, TDP43 rescue 11.2µM and LDHA block inactive.
For Cc1ccc(NC(=O)C2CCCN2S(=O)(=O)c2cccc3nsnc23)c(Br)c1 (stereo not given) the results were FUS suppressor inactive, mIDH1 inhibitor inactive, Abeta rescue inactive, TDP43 rescue 20µM and LDHA block inactive.
`Cc1csc2ncnc(N3CCN(C(=S)Nc4ccc(C(F)(F)F)cc4)CC3)c12` gave FUS suppressor inconclusive, mIDH1 inhibitor inactive, aSyn yeast inh inactive, Abeta rescue inactive, TDP43 rescue 13µM and LDHA block inactive.
`Cc1cccc(NC(=O)c2cccnc2)c1` gave FUS suppressor inactive, mIDH1 inhibitor inactive, aSyn yeast inh inactive, Abeta rescue inactive, TDP43 rescue inactive and LDHA block inactive.
For CC(=O)C(=Cc1cn(-c2ccccc2)nc1-c1ccccc1)C(C)=O the results were FUS suppressor inactive, mIDH1 inhibitor inactive, aSyn yeast inh inactive, Abeta rescue inactive, TDP43 rescue 14.1µM and LDHA block inactive.
For Cc1csc(SCC(=O)c2ccc(O)cc2O)n1 the results were LDHA block inactive.
CCCOc1ccc(NC(=O)COc2ccccc2C)c2cccnc12 was read as LDHA block inactive.
For S=C(NCCC(c1ccccc1)c1ccccc1)Nc1ccc(Nc2ccccc2)cc1 the results were LDHA block inactive.
Screening Cc1ccc(CCNS(=O)(=O)c2cc(-c3cc(C)no3)ccc2C)cc1 returned FUS suppressor inactive, mIDH1 inhibitor inactive, Abeta rescue inactive, TDP43 rescue 22µM and LDHA block inactive.
CCN(Cc1ccc(Br)s1)C(=O)CCl was read as LDHA block inactive.
For COc1cc([C@@H]2[C@H]3CNCC=C3C(C#N)=C(N)C2(C#N)C#N)ccc1OC(C)C the results were FUS suppressor inactive, mIDH1 inhibitor inconclusive, aSyn yeast inh inactive, Abeta rescue inactive, TDP43 rescue inactive and LDHA block inactive.
For Cc1ccc(S(=O)(=O)N2[C@@H](c3ccc(F)cc3)C(C(=O)O)=CC[C@H]2c2ccc3c(c2)OCO3)cc1 the results were FUS suppressor inactive, mIDH1 inhibitor inactive, aSyn yeast inh inactive, Abeta rescue inactive, TDP43 rescue 17.8µM and LDHA block inactive.
For Cc1ccccc1Nc1nc(N)nc(CSc2nnc(C)n2C)n1 the results were FUS suppressor inactive, mIDH1 inhibitor inactive, aSyn yeast inh inactive, Abeta rescue inactive, TDP43 rescue inactive and LDHA block inactive.
`COc1ccc(CN2CCN(Cc3cccc(OC)c3OC)CC2)cc1` gave LDHA block inactive.
`Cc1cccc(NC(=S)N/N=C2/CCCC(C)C2)c1` (stereo not given) gave LDHA block inactive.
For COc1cccc2c(Cl)c(CC=C(Cl)Cl)c(C)nc12 the results were FUS suppressor inactive, mIDH1 inhibitor inactive, aSyn yeast inh inactive, Abeta rescue inactive, TDP43 rescue 11µM and LDHA block inactive.
For Cc1ccc(S(=O)(=O)CC(=O)Nc2nc(-c3ccccc3)cs2)cc1 the results were FUS suppressor inactive, mIDH1 inhibitor inactive, aSyn yeast inh inactive, Abeta rescue inactive, TDP43 rescue 10µM and LDHA block inactive.
`CCCCCCCCCCS(=O)(=O)N/N=C/c1ccc2c(c1)OCO2` gave LDHA block inactive.
CC(=O)Nc1c(C)noc1/C=C\c1ccc(C)c(S(=O)(=O)Nc2cc(C)ccc2C)c1 was read as LDHA block inactive.
For CCn1c(/C=C\c2ccccc2C)nc2ccccc2c1=O the results were FUS suppressor inactive, mIDH1 inhibitor inactive, aSyn yeast inh inactive, Abeta rescue inactive, TDP43 rescue 22µM and LDHA block inactive.
For O=c1[nH]cccc1NS(=O)(=O)c1ccccc1Cl the results were LDHA block inactive.
Screening CC12CCC(C)(c3nc4ccccc4nc31)C2(C)C returned FUS suppressor inactive, mIDH1 inhibitor inactive, aSyn yeast inh inactive, Abeta rescue inactive, TDP43 rescue inactive and LDHA block inactive.
Screening Cc1ccc(C(=O)Nc2ccc3nc(SCC(=O)N4CCC(C)CC4)sc3c2)cc1 returned LDHA block inactive.
